Our source for the binding signal values is PMC7862700, “An all-to-all approach to the identification of sequence-specific readers for epigenetic DNA modifications on cytosine”.

Experiment in all cases: DAPPL (digital affinity profiling via proximity ligation, sequencing); 10 mM Tris-HCl pH 7.5, 50 mM NaCl, 1 mM DTT, 4% glycerol, room temperature, 30 min; GST-TFs on glutathione beads, 16-mer random dsDNA library, 0.1% formaldehyde crosslink after washing; high values mean tight binding
The target of one experiment is T1, FLI1 (Homo sapiens, UniProt Q01543 1-452).
T1 sequence: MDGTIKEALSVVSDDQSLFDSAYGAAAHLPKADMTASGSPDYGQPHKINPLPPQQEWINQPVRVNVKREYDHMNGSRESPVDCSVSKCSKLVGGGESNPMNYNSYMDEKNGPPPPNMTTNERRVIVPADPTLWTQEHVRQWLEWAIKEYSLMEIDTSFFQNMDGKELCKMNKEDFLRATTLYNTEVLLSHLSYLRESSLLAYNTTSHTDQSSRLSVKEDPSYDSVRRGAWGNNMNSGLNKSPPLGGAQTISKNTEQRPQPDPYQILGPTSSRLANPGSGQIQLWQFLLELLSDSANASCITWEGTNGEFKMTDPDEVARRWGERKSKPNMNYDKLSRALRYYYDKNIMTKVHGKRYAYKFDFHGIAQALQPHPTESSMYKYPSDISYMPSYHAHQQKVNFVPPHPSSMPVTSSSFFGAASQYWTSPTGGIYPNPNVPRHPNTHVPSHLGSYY
The following applies: protein: recombinant; tags: N-terminal GST; dsDNA, one strand shown. In outline: (§1)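 The binding signal reported is, for every hexamer, its read frequency for a factor over its read frequency for the tag-only sample. Reads came from pools of yeast-expressed, GST-fused human transcription factors on glutathione beads, barcoded with DNA and mixed with that sample, which were incubated with 200 nmole of a random double-stranded 16-mer DNA library in Tris/NaCl/DTT/glycerol buffer at room temperature for 30 min. After washing, the pools were crosslinked with 0.1% formaldehyde, proximity-ligated with BsaI/T4 ligase for 1 h at 37 °C, PCR-amplified and sequenced on an Illumina NextSeq500.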

The target of another experiment is T2, ELK1 (Homo sapiens, UniProt P19419 1-428).
T2 sequence: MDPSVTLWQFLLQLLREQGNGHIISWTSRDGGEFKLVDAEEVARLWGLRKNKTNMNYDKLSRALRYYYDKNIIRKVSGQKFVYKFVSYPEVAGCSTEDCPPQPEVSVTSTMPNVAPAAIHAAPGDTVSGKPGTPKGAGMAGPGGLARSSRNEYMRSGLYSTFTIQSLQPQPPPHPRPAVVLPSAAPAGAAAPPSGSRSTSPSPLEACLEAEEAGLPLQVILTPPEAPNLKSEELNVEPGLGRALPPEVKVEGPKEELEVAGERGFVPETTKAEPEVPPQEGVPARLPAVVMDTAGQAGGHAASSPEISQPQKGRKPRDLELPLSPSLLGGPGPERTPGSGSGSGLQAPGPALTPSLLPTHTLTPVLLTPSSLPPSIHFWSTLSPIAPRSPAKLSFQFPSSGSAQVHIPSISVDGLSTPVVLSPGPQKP
The following applies: protein: recombinant; tags: N-terminal GST; dsDNA, one strand shown. An outline of the steps:
as §1

For a further experiment, the target named is T3, GABPA (Homo sapiens, UniProt Q06546 1-454).
T3 sequence: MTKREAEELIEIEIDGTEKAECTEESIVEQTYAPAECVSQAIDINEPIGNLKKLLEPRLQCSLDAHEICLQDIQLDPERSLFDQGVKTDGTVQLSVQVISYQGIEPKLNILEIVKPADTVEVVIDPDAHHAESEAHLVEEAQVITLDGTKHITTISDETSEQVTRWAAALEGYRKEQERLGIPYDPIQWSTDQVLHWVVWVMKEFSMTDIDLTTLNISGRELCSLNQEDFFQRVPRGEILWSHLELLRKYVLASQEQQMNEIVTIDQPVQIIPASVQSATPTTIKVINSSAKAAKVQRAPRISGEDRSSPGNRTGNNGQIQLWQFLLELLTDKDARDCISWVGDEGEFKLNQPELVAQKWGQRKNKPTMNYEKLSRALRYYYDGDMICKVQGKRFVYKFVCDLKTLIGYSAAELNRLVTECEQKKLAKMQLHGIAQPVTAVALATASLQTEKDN
The following applies: protein: recombinant; tags: N-terminal GST; dsDNA, one strand shown. An outline of the steps: as §1

In another experiment the target is T4, ERG (Homo sapiens, UniProt P11308 1-479).
T4 sequence: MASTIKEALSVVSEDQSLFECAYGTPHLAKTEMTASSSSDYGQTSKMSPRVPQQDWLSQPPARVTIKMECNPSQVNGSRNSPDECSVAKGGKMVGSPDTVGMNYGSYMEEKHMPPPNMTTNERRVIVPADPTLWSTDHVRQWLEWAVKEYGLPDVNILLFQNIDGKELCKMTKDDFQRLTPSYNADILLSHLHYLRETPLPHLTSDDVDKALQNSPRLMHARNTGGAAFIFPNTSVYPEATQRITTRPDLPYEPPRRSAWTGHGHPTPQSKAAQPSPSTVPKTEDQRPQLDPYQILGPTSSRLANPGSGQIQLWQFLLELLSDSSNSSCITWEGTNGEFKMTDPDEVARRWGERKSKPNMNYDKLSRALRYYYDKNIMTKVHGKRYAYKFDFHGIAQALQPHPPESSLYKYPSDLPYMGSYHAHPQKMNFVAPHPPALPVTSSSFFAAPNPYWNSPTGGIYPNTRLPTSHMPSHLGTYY
The following applies: protein: recombinant; tags: N-terminal GST; dsDNA, one strand shown. An outline of the steps: as §1

The target of the next experiment is ELF1 (Homo sapiens, UniProt P32519 1-619). The following applies: protein: recombinant; tags: N-terminal GST; dsDNA, one strand shown. An outline of the steps:
as §1

For a further experiment, the target named is T5, EHF (Homo sapiens, UniProt Q9NZC4 1-300).
T5 sequence: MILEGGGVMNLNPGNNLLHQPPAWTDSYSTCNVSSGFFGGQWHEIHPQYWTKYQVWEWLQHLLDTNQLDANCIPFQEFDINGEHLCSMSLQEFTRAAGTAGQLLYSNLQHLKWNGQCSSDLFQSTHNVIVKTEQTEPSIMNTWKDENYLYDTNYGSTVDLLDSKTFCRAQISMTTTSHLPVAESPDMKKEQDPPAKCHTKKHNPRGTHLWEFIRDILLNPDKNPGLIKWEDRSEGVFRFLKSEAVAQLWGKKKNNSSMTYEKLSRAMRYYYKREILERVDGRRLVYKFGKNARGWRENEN
The following applies: protein: recombinant; tags: N-terminal GST; dsDNA, one strand shown. An outline of the steps: as §1

The next experiment addresses SPI1 (Homo sapiens, UniProt P17947 1-270). The following applies: protein: recombinant; tags: N-terminal GST; dsDNA, one strand shown. In outline:
as §1

For another experiment, the target named is SPIB (Homo sapiens, UniProt Q01892 1-262). The following applies: protein: recombinant; tags: N-terminal GST; dsDNA, one strand shown. An outline of the steps: as §1
Sequence of SPIB (Q01892 whole entry): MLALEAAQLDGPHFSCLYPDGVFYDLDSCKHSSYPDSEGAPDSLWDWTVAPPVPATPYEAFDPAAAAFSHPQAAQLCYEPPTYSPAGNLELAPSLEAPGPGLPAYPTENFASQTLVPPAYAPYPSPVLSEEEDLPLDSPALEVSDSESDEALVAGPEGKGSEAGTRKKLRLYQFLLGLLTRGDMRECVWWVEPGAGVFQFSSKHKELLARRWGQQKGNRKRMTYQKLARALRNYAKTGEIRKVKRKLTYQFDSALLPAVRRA
The target of the next experiment is T6, ELK3 (Homo sapiens, UniProt P41970 1-407).
T6 sequence: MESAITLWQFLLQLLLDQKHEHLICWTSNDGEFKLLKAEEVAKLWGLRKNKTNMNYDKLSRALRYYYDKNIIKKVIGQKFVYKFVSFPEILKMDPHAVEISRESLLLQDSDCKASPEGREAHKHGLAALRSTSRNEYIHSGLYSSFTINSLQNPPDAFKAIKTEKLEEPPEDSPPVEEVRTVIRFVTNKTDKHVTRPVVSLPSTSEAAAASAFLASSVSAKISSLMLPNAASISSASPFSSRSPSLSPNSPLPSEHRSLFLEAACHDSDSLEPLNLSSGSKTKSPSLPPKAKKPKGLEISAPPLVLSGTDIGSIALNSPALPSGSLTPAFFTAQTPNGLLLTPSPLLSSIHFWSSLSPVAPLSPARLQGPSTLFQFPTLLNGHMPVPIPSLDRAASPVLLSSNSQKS
The following applies: protein: recombinant; tags: N-terminal GST; dsDNA, one strand shown. An outline of the steps:
as §1

In a further experiment the target is T7, FEV (Homo sapiens, UniProt Q99581 1-238).
T7 sequence: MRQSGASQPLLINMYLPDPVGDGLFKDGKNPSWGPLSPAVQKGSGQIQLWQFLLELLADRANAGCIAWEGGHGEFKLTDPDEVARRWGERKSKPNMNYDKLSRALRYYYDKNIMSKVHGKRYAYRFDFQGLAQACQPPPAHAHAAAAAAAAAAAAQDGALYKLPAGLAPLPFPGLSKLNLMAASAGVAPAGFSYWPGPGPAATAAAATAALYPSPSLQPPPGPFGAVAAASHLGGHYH
The following applies: protein: recombinant; tags: N-terminal GST; dsDNA, one strand shown. An outline of the steps:
as §1

The next experiment has as its target ETV5 (Homo sapiens, UniProt P41161 1-510). The following applies: protein: recombinant; tags: N-terminal GST; dsDNA, one strand shown. In outline: as §1
Another experiment addresses HSF1 (Homo sapiens, UniProt Q00613 1-529). The following applies: protein: recombinant; tags: N-terminal GST; chain copies: 3; dsDNA, one strand shown. In outline: as §1
In a further experiment the target is T8, SPIC (Homo sapiens, UniProt Q8N5J4 1-248).
T8 sequence: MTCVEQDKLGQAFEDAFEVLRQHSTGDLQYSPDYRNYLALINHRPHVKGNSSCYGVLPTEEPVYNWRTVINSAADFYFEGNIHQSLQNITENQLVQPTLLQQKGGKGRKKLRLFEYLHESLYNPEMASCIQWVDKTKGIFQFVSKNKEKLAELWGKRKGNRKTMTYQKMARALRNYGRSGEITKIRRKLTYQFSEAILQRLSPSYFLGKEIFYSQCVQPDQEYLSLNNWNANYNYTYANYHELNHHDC
The following applies: protein: recombinant; tags: N-terminal GST; dsDNA, one strand shown. An outline of the steps: as §1

For the next experiment, the target named is ELF4 (Homo sapiens, UniProt Q99607 1-663). The following applies: protein: recombinant; tags: N-terminal GST; dsDNA, one strand shown. An outline of the steps: as §1
Sequence of ELF4 (Q99607 whole entry): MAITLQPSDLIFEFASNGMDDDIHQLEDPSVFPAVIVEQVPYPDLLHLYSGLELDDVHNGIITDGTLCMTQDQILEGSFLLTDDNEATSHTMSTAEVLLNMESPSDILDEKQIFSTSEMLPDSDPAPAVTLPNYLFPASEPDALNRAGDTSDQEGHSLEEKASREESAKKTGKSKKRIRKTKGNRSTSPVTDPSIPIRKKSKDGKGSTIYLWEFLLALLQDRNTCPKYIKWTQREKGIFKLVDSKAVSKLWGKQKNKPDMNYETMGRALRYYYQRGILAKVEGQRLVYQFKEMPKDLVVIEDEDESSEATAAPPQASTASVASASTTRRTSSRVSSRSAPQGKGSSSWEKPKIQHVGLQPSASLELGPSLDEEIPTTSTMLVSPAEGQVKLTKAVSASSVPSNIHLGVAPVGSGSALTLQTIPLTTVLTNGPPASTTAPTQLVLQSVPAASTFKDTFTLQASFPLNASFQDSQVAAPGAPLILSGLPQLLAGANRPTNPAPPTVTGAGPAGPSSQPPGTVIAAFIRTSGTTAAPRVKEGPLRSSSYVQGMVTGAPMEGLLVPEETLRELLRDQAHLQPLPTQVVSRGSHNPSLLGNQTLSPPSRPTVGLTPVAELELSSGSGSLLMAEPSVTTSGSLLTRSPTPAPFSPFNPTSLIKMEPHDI
Another experiment concerns the target T9, ELK4 (Homo sapiens, UniProt P28324-2 1-405).
T9 sequence: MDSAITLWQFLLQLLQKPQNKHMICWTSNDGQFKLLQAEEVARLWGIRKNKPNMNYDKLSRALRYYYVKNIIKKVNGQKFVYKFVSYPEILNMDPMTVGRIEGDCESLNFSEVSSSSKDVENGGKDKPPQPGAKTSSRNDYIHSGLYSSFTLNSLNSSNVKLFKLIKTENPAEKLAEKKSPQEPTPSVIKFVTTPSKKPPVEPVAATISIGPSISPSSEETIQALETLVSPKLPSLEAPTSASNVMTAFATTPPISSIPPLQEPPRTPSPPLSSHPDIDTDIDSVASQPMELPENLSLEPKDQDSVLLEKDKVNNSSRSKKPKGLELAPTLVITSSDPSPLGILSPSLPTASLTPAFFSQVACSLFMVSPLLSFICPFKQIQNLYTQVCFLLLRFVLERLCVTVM
The following applies: protein: recombinant; tags: N-terminal GST; dsDNA, one strand shown. An outline of the steps:
as §1

A further experiment addresses T10, ELF3 (Homo sapiens, UniProt P78545 1-371).
T10 sequence: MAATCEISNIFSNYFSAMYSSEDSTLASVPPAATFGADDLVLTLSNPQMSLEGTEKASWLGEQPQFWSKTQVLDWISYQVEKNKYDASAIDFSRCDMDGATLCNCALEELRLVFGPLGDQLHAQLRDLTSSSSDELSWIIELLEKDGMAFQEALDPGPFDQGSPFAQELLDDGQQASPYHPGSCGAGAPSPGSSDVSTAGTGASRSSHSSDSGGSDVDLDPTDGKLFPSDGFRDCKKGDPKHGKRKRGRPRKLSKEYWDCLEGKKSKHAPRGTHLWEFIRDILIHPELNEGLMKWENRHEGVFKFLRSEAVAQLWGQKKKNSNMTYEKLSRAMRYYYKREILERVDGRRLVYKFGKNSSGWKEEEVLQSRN
The following applies: protein: recombinant; tags: N-terminal GST; dsDNA, one strand shown. An outline of the steps:
as §1

Another experiment deals with CRX (Homo sapiens, UniProt O43186 1-299). The following applies: protein: recombinant; tags: N-terminal GST; dsDNA, one strand shown. In outline: as §1
Sequence of CRX (O43186 whole entry): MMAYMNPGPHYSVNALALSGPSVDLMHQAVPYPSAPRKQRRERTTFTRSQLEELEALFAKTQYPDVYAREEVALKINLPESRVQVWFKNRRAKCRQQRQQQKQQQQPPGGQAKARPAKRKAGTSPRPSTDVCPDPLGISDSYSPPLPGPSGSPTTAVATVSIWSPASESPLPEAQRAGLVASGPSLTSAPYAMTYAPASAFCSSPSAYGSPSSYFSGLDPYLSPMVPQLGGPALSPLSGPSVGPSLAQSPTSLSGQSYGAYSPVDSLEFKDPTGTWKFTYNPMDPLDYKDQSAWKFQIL
The target in a further experiment is ETV1 (Homo sapiens, UniProt P50549 1-477). The following applies: protein: recombinant; tags: N-terminal GST; dsDNA, one strand shown. An outline of the steps:
as §1

Sequence of ELF1 (P32519 whole entry): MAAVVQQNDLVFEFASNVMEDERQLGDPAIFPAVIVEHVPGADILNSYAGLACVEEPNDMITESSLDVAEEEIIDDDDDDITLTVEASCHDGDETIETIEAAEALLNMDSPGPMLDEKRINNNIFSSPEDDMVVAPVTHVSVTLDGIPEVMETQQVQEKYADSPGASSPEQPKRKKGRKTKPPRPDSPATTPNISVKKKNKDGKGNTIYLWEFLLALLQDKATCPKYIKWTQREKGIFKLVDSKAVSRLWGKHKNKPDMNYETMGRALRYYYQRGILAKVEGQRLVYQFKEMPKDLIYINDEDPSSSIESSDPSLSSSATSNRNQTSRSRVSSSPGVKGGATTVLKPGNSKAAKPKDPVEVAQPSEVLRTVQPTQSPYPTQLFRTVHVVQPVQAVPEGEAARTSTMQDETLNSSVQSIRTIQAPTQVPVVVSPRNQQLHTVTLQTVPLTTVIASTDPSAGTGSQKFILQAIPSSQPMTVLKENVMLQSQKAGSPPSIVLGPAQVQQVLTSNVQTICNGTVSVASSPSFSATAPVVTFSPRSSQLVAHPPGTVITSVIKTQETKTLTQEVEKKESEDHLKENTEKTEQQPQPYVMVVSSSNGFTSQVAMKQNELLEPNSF
Sequence of HSF1 (Q00613 whole entry): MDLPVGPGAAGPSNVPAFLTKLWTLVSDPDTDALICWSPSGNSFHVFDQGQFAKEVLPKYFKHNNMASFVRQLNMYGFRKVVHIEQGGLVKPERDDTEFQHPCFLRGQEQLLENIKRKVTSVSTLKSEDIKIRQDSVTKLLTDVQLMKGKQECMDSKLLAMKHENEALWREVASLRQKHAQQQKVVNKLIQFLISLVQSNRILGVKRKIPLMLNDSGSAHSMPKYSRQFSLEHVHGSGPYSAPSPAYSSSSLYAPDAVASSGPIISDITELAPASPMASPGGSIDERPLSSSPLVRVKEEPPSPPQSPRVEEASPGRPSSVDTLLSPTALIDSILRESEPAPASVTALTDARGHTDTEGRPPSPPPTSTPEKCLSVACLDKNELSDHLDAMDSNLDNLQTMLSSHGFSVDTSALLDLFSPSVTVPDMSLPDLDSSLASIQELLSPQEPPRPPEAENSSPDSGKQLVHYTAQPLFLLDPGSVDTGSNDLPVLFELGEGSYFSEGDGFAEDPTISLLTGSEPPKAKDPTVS
Sequence of ETV1 (P50549 whole entry): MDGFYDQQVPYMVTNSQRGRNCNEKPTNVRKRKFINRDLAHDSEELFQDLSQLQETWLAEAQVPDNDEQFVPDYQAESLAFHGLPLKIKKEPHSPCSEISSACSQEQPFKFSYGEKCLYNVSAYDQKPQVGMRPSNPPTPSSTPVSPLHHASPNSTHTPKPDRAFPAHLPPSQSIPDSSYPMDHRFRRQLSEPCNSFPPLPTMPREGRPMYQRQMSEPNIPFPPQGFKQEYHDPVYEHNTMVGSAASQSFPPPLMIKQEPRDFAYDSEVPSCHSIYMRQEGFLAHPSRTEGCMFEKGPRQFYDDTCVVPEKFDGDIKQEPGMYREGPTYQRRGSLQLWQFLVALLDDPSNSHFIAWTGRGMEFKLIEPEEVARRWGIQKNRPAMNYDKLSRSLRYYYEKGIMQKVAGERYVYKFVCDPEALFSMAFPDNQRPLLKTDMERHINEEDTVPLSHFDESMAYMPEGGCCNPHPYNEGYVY
Sequence of ETV5 (P41161 whole entry): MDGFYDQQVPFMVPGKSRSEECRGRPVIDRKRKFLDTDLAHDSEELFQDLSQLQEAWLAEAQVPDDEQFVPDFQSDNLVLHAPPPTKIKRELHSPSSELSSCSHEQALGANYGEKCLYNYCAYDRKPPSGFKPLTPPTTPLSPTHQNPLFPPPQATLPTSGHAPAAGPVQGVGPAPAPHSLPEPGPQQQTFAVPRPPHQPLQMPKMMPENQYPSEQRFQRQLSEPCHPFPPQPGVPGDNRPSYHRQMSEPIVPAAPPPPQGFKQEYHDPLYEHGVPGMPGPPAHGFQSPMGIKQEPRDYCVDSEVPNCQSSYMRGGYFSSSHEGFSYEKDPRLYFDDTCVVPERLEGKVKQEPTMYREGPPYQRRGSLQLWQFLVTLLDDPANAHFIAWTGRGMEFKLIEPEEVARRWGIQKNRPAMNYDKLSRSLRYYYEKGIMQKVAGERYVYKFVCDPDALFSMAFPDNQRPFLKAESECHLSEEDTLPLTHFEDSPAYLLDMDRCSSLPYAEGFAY

In the case of ATACGC, the binding signal in the experiment with FLI1 was 1.09 fold enrichment (6-mer frequency, TF over GST control); with ELK1, 1.14 fold enrichment (6-mer frequency, TF over GST control); in the experiment with GABPA, 1.2 fold enrichment (6-mer frequency, TF over GST control); with ERG, 1.13 fold enrichment (6-mer frequency, TF over GST control); with ELF1, 1.17 fold enrichment (6-mer frequency, TF over GST control); with EHF, 1.11 fold enrichment (6-mer frequency, TF over GST control). In addition, the binding signal is 1.08 fold enrichment (6-mer frequency, TF over GST control) with SPI1; 1.19 fold enrichment (6-mer frequency, TF over GST control) with SPIB; 1.18 fold enrichment (6-mer frequency, TF over GST control) with ELK3; 1.05 fold enrichment (6-mer frequency, TF over GST control) with FEV; 1.13 fold enrichment (6-mer frequency, TF over GST control) in the experiment with ETV5; 1.04 fold enrichment (6-mer frequency, TF over GST control) with HSF1. Further, the binding signal was 1.08 fold enrichment (6-mer frequency, TF over GST control) in the experiment with SPIC; 1.18 fold enrichment (6-mer frequency, TF over GST control) with ELF4; 1.08 fold enrichment (6-mer frequency, TF over GST control) with ELK4; 1.13 fold enrichment (6-mer frequency, TF over GST control) in the experiment with ELF3; 1.12 fold enrichment (6-mer frequency, TF over GST control) with CRX; 1.18 fold enrichment (6-mer frequency, TF over GST control) with ETV1.
